Screening results as filed in PubChem BioAssay.
Compounds with a hit are over-represented: about 17% of the library has one in this group of screens.
TGFb SMAD3 inh = inhibitors of TGF-b signaling; Potency, µM (highest dose often 46.1 µM), inactives show at the top dose activity, negative = inhibition, actives largely listed as inhibitors; hit rate 1.2% among 410,000; HepG2 CAGA-GFP TGF-b/SMAD3 reporter, GFP fluorescence, 18 h; TGF-beta stimulated, 500 pg/mL final; AID 588855; note: % is set by controls: 0 for no effect and ±100 for the full control effect; nearly all actives have a fitted effect of over 65% in size
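First, reporter cells (HEPG2 CAGA-GFP) rested 2 h at 37 degrees C. Next, compounds were pinned in and TGF-beta added to 500 pg/mL final. After 18 h, GFP was imaged per cell and summed per well.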
DT40 TDP1 no CPT = qHTS for Inhibitors of human tyrosyl-DNA phosphodiesterase 1 (TDP1): qHTS in cells in absence of CPT; hit rate 15% among 420,000; Potency, µM (titrated, usually from 46.2 µM), inactives show at the top dose activity change, negative = growth inhibition, actives largely listed as inhibitors; DT40 Tdp1-/- hTDP1 cells, no CPT, ATP luminescence, 48 h; note: % is set by controls: 0 for no effect and ±100 for the full control effect; nearly all actives have a fitted effect of over 55% in size
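Camptothecin absent (DMSO only). Human TDP1-complemented DT40 knockout cells, 400 cells/well, 37 °C for minimum 48 hr; ATP measured via CellTiter-Glo, 30 min dark incubation, luminescence.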
HepG2 tox = counter-screen for TGF-b inhibitors: cytotoxicity in HepG2 cells | HepG2 CAGA-GFP viability, ATP luminescence, 18 h | Potency, µM (series often up to 46.1 µM), for the others: at the highest dose activity change, negative = cytotoxicity, actives largely listed as cytotoxic | hit rate 0.76% among 410,000 | AID 588856
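CellTiter-Glo luminescence gave cytotoxicity after 18 hours at 37 degrees C. The cells were HepG2 CAGA-GFP in 1% FBS DMEM, stimulated with 500 pg/mL TGF-beta after compound addition. %Activity was normalised to no-cell wells (complete cell-killing) and DMSO (no toxicity), and curves were fitted and classified.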
S2 tox = viability counter-screen for ATXN expression inhibitors. S2 cells (HEK-293 line with an ATXN2-luciferase reporter) viability, CellTiter-Fluor protease fluorescence, 24 h. Potency, µM (doses to about 56.7 µM), usual class: cytotoxic. hit rate 0.49% among 400,000; note: nearly all actives have a fitted effect of over 40% in size
TDP1 cell CPT = DT40-hTDP1 cell growth loss with CPT. chicken DT40 Tdp1-/-;hTDP1 cells + 20 nM CPT, ATP luminescence, 48 h. Potency, µM (doses to about 46.2 µM), inactives show at the highest dose activity change, negative = growth inhibition, hits mostly inhibitors. hit rate 12% among 420,000; note: % is set by controls: 0 for no effect and ±100 for the full control effect; nearly all actives have a fitted effect of over 55% in size
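Chicken DT40 Tdp1-/- cells stably complemented with human TDP1 were seeded at 400 cells/well in medium containing 20 nM camptothecin, exposed to pin-transferred compounds, and grown at 37 °C for at least 48 hr. Viability was read as ATP luminescence.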
ATXN2 expr inh = reduces ATXN2 reporter expression in HEK-293 cells. HEK-293 ATXN2-luciferase reporter, luminescence, 24 h. Potency, µM (series often up to 57 µM), for the others: at the top dose activity change, negative = inhibition, usual class: inhibitors. hit rate 0.72% among 360,000. AID 1745845; note: % is set by controls: 0 for no effect and ±100 for the full control effect; nearly all actives have a fitted effect of over 55% in size
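qHTS (up to 57 uM final) was run with 24 h compound exposure of reporter cells at 37 °C. Each well was multiplexed: SteadyGlo luminescence measured ATXN2-luciferase expression after a fluorogenic Gly-Phe-AFC viability readout (25 uM final).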
* marks the source's active call; other numbers are inactive results; i = inactive; ? = inconclusive; . = not tested or not shown; ! = not active in a repeat; [ ] = remark or other dose. Calls come from the whole dose curve; as a rule, active = well fitted curve in the direction sought with a large enough effect; inconclusive = small, poorly fitted or top-dose-only effect, or another doubt; inactive = no such curve, though single readings can be large; an effect the other way counts as inactive or inconclusive. Potency is the fitted concentration of half-maximal effect.

SMILES	TGFb SMAD3 inh	DT40 TDP1 no CPT	HepG2 tox	S2 tox	TDP1 cell CPT	ATXN2 expr inh
COc1cc2c(cc1OC)C(C)N(C(=O)c1ccc(Br)o1)CC2 (stereo not drawn)	7%	16µM*	-19%	i	?	-14%
C=CCn1c(SCc2c(C)noc2C)nc2ccccc2c1=O	6%	0.79µM*	-9%	?	0.56µM*	?
O=C(Nc1ccccc1)N1CCCC(c2nc(-c3ccc(F)cc3)no2)C1 (stereo not drawn)	-13%	18µM*	-21%	?	?	4%
CCOC(=O)CCCC(=O)N1CCOCCOCCOCC1	0%	-23%	8%	i	3%	-2%
CCCCCCCCCCCCCCCCCCN(C)C	.	.	.	i	.	5%
O=[N+]([O-])c1ccc(-c2cc3ccccc3[nH]2)cc1	-4%	?	-16%	.	?	.
O=C1C(c2ccc(F)cc2)N(Cc2ccc3c(c2)OCO3)C(=O)CN1C1CCCCC1 (stereo not drawn)	?	-24%	-80%	i	?	-4%
CCN(C(=O)COC(=O)c1cccnc1SC)c1c(N)n(Cc2ccccc2)c(=O)[nH]c1=O	1%	3%	3%	i	5%	3%
CCOC(=O)C1=C(C)Nc2ccccc2N=C1NC(=O)/C=C/c1ccc(OC)cc1OC	-1%	5%	-6%	i	5%	-22%
O=C(Nc1ccc(Br)cc1)c1cccc(C(=O)Nc2ccc(Br)cc2)c1	-12%	21µM*	-33%	.	?	.
CC(NC(=O)C(=O)Nc1c2c(nn1-c1ccccc1)CSC2)c1ccccc1 (stereo not drawn)	-11%	21µM*	-26%	i	15µM*	8%
Cn1c(SCc2ccc(C(C)(C)C)cc2)nnc1C1COc2ccccc2O1 (stereo not drawn)	22µM*	?	-2%	i	-25%	?
CN(C)c1ccc(/C=C/c2ccc3ccccc3[n+]2C)cc1	2.2µM*	0.13µM*	7.1µM*!	10µM*	0.16µM*	?
COc1ccccc1NC(=O)c1ccccc1NC(=O)c1ccccn1	6%	?	3%	i	?	-8%
CN(C)c1ccc(CNC(=O)CN2C(=O)C3CCCCN3c3ccc(C(=O)N4CCCC4)cc32)cc1 (stereo not drawn)	-2%	?	-13%	i	23µM*	1%
COc1ccc(NC(=O)CSc2nc3ccccc3n2CC(=O)N(C)C2CCCCC2)cc1	0%	?	-11%	?	?	1%
Cc1ccc(Nc2nc(/N=C/N(C)C)n[nH]2)cc1C	-1%	-6%	10%	i	-5%	113%
CCN(Cc1ccccc1)S(=O)(=O)c1ccc(C(=O)N(CCCN(C)C)c2nc3cc4c(cc3s2)OCO4)cc1	16µM*	-27%	13µM*	?	?	?
CC(=O)c1cccc(NC(=O)c2cc(-c3ccco3)on2)c1	-17%	-28%	-35%	i	-4%	42%
CCOC(=O)Cc1ccc(NC(=O)N2CC(CC)Oc3ccccc32)cc1 (stereo not drawn)	1%	?	3%	.	16µM*	.
COc1cccc(CNC(=O)c2c(O)nc3ccccn3c2=O)c1	3%	?	0%	i	-10%	-1%
O=c1n(Cc2ccc(Cl)cc2)c2sc3c(c2c2ncnn12)CCCC3	-19%	15µM*	12%	?	?	?
CC(C)CCNC(=O)CSCc1cnn(-c2ccccc2)c1-n1cccc1	0%	21µM*	-26%	.	21µM*	.
Cc1ccc(S(=O)(=O)N/N=C\c2cn(CC(N)=O)c3ccccc23)cc1	-5%	-3%	7%	i	10%	2%
CCc1ccc(C2=CC(c3cccc(Br)c3)n3nnnc3N2)cc1 (stereo not drawn)	-5%	15µM*	-52%	.	18µM*	5%
SMILES	TGFb SMAD3 inh	DT40 TDP1 no CPT	HepG2 tox	S2 tox	TDP1 cell CPT	ATXN2 expr inh
O=C(CCC(=O)c1cccs1)NCc1cccc(Cl)c1	0%	-3%	-4%	i	-14%	0%
Cc1ccc(-c2nnc(N3CCN(C(=O)Cn4c(=O)n(C)c5ccccc54)CC3)c3ccccc23)cc1	10%	16µM*	3%	i	?	-1%
COc1ccc(OCCN2CCC(C(=O)NC(c3ccc(Cl)cc3)c3cnccn3)CC2)cc1 (stereo not drawn)	-28%	?	-20%	i	?	-14%
Cc1ccc2nc(SCC(=O)NC3CCCc4ccccc43)[nH]c2c1 (stereo not drawn)	0%	16µM*	-9%	i	21µM*	-27%
Cc1cc(C)c(Cn2c3ccccc3c3cnn(CC(=O)NCc4ccccn4)c(=O)c32)c(C)c1	-15%	23µM*	0%	i	21µM*	-4%
COc1cc2c(cc1OC)n(CC(=O)c1ccc(C)cc1C)c(=O)n1nc(CCn3nc(C)cc3C)nc21	-5%	0%	-13%	.	14%	.
CCN1CCN(S(=O)(=O)c2ccc(Cl)c(C(=O)Nc3ccccc3N3CCCCC3)c2)CC1	?	26µM*	1%	i	16µM*	0%
CCOc1ccccc1OCCCC(=O)N(CC)CC(=O)Nc1c(F)cccc1F	?	-24%	-1%	i	4%	0%
CC(=O)Oc1ccc(Cl)cc1CN(C(C)=O)C1CCCCC1	0%	?	-12%	i	23µM*	-20%
O=C(NC1CCN(Cc2ccccc2)CC1)c1cncc(Br)c1	1%	-4%	2%	i	?	-11%
O=C(CSc1ccccc1C(=O)N1CCN(c2ccc([N+](=O)[O-])cc2)CC1)N1CCCC1	-20%	15µM*	2%	i	12µM*	-7%
CN1c2ccccc2-c2ccccc2S1(=O)=O	?	?	-2%	i	32µM*	13%
O=C1NC[C@H](Cc2ccccc2)N(C[C@@H]2CCCN2C[C@H](Cc2ccc(O)cc2)N2C[C@H](Cc3ccc(O)cc3)N(CCc3ccccc3)C(=O)C2=O)C1=O	.	-5%	.	i	3%	7%
CCN1CCc2c(sc(-n3cccc3)c2C(C)NC(=O)Nc2cc(Cl)c(OC)cc2OC)C1 (stereo not drawn)	?	18µM*	-48%	.	18µM*	.
